These compounds were tested against Bromodomain-containing protein 4 (Homo sapiens) (UniProt O60885). Conditions: Compound concentration 20.0 uM, Protein concentration 2.0 uM, Result type QC Liability.

| Structure (SMILES) | ΔTm |
| --- | --- |
| COc1nc2ccc([C@@](O)(c3ccc(Cl)cc3)c3cncn3C)cc2c(Cl)c1Cc1ccc(-n2cccn2)cc1 | -0.83 °C |
| N[C@H](C(=O)O)[C@@H]1CC(Cl)=NO1 | -0.13 °C |
| CO[C@H](C)CN1CC[C@]2(C)c3cccc(O)c3C[C@H]1C2(C)C | -1.2 °C |
| CS(=O)(=O)c1ccc(-c2cnc(N)c(C(=O)Nc3ccccc3)n2)cc1 | 0.79 °C |
| CO[C@@H](C)CN1CC[C@]2(C)c3cc(O)ccc3C[C@H]1C2(C)C | -1.9 °C |
| Cc1ccc2c(N)c(C(=O)NC3CCc4cc(N5CC6CCC(C5)N6)ccc4C3)sc2n1 (stereo not given) | -0.53 °C |
| CNc1nc(-c2cc(C(=O)N3CCN(Cc4ccc(Cl)cc4)CC3)c(Cl)cn2)cs1 | 0.71 °C |
| O=C(NCCN1CCC2(CC1)C(=O)NCN2c1cccc(F)c1)c1ccc2ccccc2c1 | -0.54 °C |
| C=CC(=O)Nc1ccc2[nH]c(=O)n(C3CCN(Cc4ccc(-c5ccc6c(c5)NC(=O)CO6)cc4)CC3)c2c1 | 0.27 °C |
| CCC(=O)O[C@@H](OP(=O)(CCCCc1ccccc1)CC(=O)N1C[C@H](C2CCCCC2)C[C@H]1C(=O)O)C(C)C (stereo not given in full) | -0.8 °C |
| C[C@H](CCC(=O)O)[C@H]1CC[C@H]2[C@@H]3CC[C@@H]4C[C@H](O)CC[C@]4(C)[C@H]3CC[C@]12C | -7.72 °C |
| C[C@@H](CO)CCC[C@@H](C)[C@H]1CC[C@H]2[C@@H]3CC=C4C[C@@H](O)CC[C@]4(C)[C@H]3CC[C@]12C | -3.47 °C |
| COc1ccc(OC(=O)N(CC(=O)O)Cc2ccc(OCCc3nc(-c4ccccc4)oc3C)cc2)cc1 | -4.38 °C |
| COP(=O)(CCC(N)C(=O)O)Oc1cccc(CC(=O)O)c1 (stereo not given) | -0.52 °C |
| Cc1nnc2n1-c1sc3c(c1C(c1ccccc1Cl)=NC2)CC(C(=O)N1CCOCC1)C3 (stereo not given) | 0.62 °C |
| COc1ccc(-n2nc(C(F)(F)F)cc2-c2ccc(Cl)cc2)cc1 | -1.21 °C |
| OCC1OC(n2cnc3cc(Cl)c(Cl)cc32)C(O)C1O (stereo not given) | 0.7 °C |
| Cc1nnc2n1-c1sc(CCC(=O)N3CCOCC3)cc1C(c1ccccc1Cl)=NC2 | -0.19 °C |
| C=CC(=O)N1CCC[C@@H](n2nc(-c3ccc(Oc4ccccc4)cc3)c3c(N)ncnc32)C1 | -4.44 °C |
| C[C@H](CCC(=O)O)[C@H]1CC[C@H]2[C@@H]3[C@@H](O)C[C@@H]4C[C@H](O)CC[C@]4(C)[C@H]3CC[C@]12C | -2.97 °C |

| Structure (SMILES) | ΔTm |
| --- | --- |
| C[C@]12CC[C@@H]3c4ccc(C(N)=O)cc4CC[C@H]3[C@@H]1CC=C2c1cncc(F)c1 | 0 °C |
| CCN1C(=O)C(c2cccc(C(=O)O)c2)C(=O)N(c2ccccc2)c2cc(C(F)(F)F)ccc21 (stereo not given) | -0.84 °C |
| CO[C@H](C)CN1CC[C@@]2(C)c3ccc(O)cc3C[C@@H]1C2(C)C | -0.17 °C |
| CCN(CC)CCO[C@H]1CC[C@@]2(C)C(=CC[C@@H]3[C@@H]2CC[C@]2(C)C(=O)CC[C@@H]32)C1 | -1.53 °C |
| CNC(=O)c1cc(C(=O)NC2CC2)cn(Cc2ccccc2)c1=O | -1.08 °C |
| CCCn1cc(-c2cc(C3C(=O)N(CC)c4ccc(C(F)(F)F)cc4N(c4ccccc4)C3=O)cc(OC)c2O)cn1 (stereo not given) | 1.56 °C |
| C=CC(=O)Nc1cc(-c2nn(C3CCC(N4CCN(C(C)=O)CC4)CC3)c3ncnc(N)c23)ccc1Oc1ccccc1 (stereo not given) | -0.22 °C |
| CN1CCN(C(=O)Cc2ccc(N/C(=C3\C(=O)Nc4cc(Cl)ccc43)c3ccccc3)cc2)CC1 | -3.18 °C |
| Cc1cc(Cl)ccc1S(=O)(=O)NC[C@H]1C2CCC(CC2)[C@@H]1/C=C\CCCC(=O)O | -1.69 °C |
| C=C[C@@]12CCc3cc(O)ccc3[C@H]1CC[C@@]1(C)[C@H]2CC[C@@H]1O | 0.82 °C |
| CN(C(=O)CCOCCOCCOCCOCCNc1cccc2c1C(=O)N(C1CCC(=O)NC1=O)C2=O)[C@H]1CC[C@@]2(C)[C@@H](CC[C@@H]3[C@@H]2CC[C@]2(C)[C@@H](c4ccc5ccncc5c4)CC[C@@H]32)C1 (stereo not given in full) | -2.19 °C |
| Cn1ncc(-c2nc(N[C@H]3CC[C@H](N)CC3)ncc2Cl)c1CC1CC1 | -0.39 °C |
| Cc1nnc2n1-c1sc3c(c1C(c1ccccc1Cl)=NC2)C[C@@H](C(=O)N1CCOCC1)C3 | 1.2 °C |
| O=C1CCC(N2Cc3cc(CNC(=O)C(F)(F)c4ccc(Cl)cc4)ccc3C2=O)C(=O)N1 (stereo not given) | -1.23 °C |
| C[C@@H](CN1CC[C@@]2(C)c3cccc(O)c3C[C@@H]1C2(C)C)OCc1ccccc1 | -0.17 °C |
| CCOP(=O)(OCC)C(=Cc1cc(C(C)(C)C)c(O)c(C(C)(C)C)c1)P(=O)(OCC)OCC | -3.19 °C |
| C[C@@H]1CC[C@@]2(OC1)O[C@H]1[C@@H](O)[C@H]3[C@@H]4CC[C@H]5C[C@@H](O[C@@H]6O[C@H](CO)[C@H](O[C@@H]7O[C@H](CO)C(O)[C@H](O[C@@H]8OC[C@@H](O)[C@H](O)[C@H]8O)[C@H]7O[C@@H]7O[C@H](CO)[C@H](O)[C@H](O[C@@H]8O[C@H](CO)[C@@H](O)[C@H](O)[C@H]8O)[C@H]7O)[C@H](O)[C@H]6O)[C@H](O)C[C@]5(C)[C@H]4CC[C@]3(C)[C@H]1[C@@H]2C (stereo not given in full) | -1.87 °C |
| Cc1nnc2n1-c1sc3c(c1C(c1ccccc1Cl)=NC2)C[C@H](C(=O)N1CCOCC1)C3 | -0.46 °C |
| CC[C@H]1[C@@H](O)[C@@H]2[C@H](CC[C@]3(C)[C@@H]([C@H](C)CCC(=O)O)CC[C@@H]23)[C@@]2(C)CC[C@@H](O)C[C@@H]12 | -3.05 °C |
| Clc1ccccc1C(c1ccccc1)(c1ccccc1)n1cccn1 | -0.07 °C |

Source: ChEMBL document CHEMBL5308504, “Tm Shift (DSF) assay results for EUbOPEN Chemogenomics Library” (2023)
